Hits are enriched below; roughly 8.7% of the tested compounds scored in any of these assays.
ALOX12 inh – inhibitors of human 12S-lipoxygenase ALOX12; P18054; purified 12hLO, xylenol orange hydroperoxide absorbance; Potency, µM (highest dose often 108 µM), inactives show at the top dose activity change, negative = inhibition, actives largely listed as inhibitors; hit rate 1.1% among 580,000; AID 1671190; further: on the % scale 0 is the no-effect control and ±100 the full control effect
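Purified human 12hLO at 150 nM in 25 mM Hepes, 0.01% Triton X-100, pH 7.0, preincubated 15 min at room temperature with compound. Reaction started with 40 uM arachidonic acid, 30 min at room temperature. Hydroperoxide measured by Fe-xylenol orange, 573/405 nm absorbance ratio.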
JMJD2A Tudor inh – blocks the human JMJD2A Tudor domain | AlphaScreen JMJD2A-Tudor / H3K4me3 peptide binding | Potency, µM (series often up to 114 µM), for the others: at the highest dose activity change, negative = inhibition, usual class: inhibitors | hit rate 4.4% among 390,000 | AID 504339; further: on the % scale 0 is the no-effect control and ±100 the full control effect; nearly all actives have a fitted effect of over 50% in size
Sfp inh – inhibitors of Bacillus subtilis Sfp phosphopantetheinyl transferase | Q9F4F7 | hit rate 3.5% among 310,000 | Biochemical Sfp PPTase activity, qHTS | AID 1490 | Potency, µM, inactives show largest response in the series, negative = inhibition, usual class: inhibitors;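 further: the enzyme is Sfp with the accession as filed and its product quenches rhodamine fluorescence; 0% = enzyme reaction without inhibitor and -100% = no enzyme wells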
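Sfp 15 nM + cpd, 15 min RT; start w/ rhodamine-CoA 5 uM, BHQ-2-YbbR 12.5 uM (final); 50 mM Hepes pH 7.6, 10 mM MgCl2, 0.01% NP-40, 0.01% BSA; read 525/598 nm at 0 and 30 min.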
BAZ2B block – BAZ2B (human) inhibition; Q9UIF8; AlphaScreen BAZ2B-H3K14Ac peptide displacement; Potency, µM (series often up to 114 µM), without a hit: at the top dose activity change, negative = inhibition, most hits filed as inhibitors; hit rate 4.4% among 360,000; further: on the % scale 0 is the no-effect control and ±100 the full control effect; nearly all actives have a fitted effect of over 60% in size
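In this displacement format the biotinylated H3(5-23) peptide acetylated at Lys14 serves as ligand at 50 nM, with BAZ2B at 50 nM in PBS pH 7.4 containing 0.01% Tween-20. Donor and acceptor beads are 10 ug/mL final.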
HP1b chromo inh – blocks HP1-beta chromodomain binding to methylated histone tails; AlphaScreen HP1-beta / biotin-H3K9me3 peptide binding; hit rate 0.56% among 390,000; Potency, µM (top dose mostly 114 µM), inactives show top-dose activity change, negative = inhibition, actives largely listed as inhibitors; further: nearly all actives have a fitted effect of over 70% in size
Target sequence (P83916 whole entry, looked up): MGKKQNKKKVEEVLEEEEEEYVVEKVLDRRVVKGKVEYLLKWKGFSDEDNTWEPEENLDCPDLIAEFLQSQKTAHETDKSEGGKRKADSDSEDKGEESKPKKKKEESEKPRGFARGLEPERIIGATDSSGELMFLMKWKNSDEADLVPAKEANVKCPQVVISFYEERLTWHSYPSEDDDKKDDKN
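HP1-beta protein (50 nM final) preincubated 30 min at room temperature with biotinylated H3(1-18)K9me3 peptide (50 nM) in PBS pH 7.4, 0.01% Tween-20, then compound added for 30 min. AlphaScreen streptavidin donor/nickel chelate acceptor beads (10 ug/mL final), 30 min dark, luminescence read.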
G9a block – blocks human histone lysine methyltransferase G9a; Q96KQ7; Potency, µM (titrated, usually from 102 µM), inactives show top-dose activity, negative = inhibition, usual class: inhibitors; hit rate 8.8% among 350,000; AID 504332; G9a H3K9 monomethylation, AlphaScreen, 2 h; further: on the % scale 0 is the no-effect control and ±100 the full control effect; nearly all actives have a fitted effect of over 75% in size
Target sequence (Q96KQ7 913-1193 limits assumed): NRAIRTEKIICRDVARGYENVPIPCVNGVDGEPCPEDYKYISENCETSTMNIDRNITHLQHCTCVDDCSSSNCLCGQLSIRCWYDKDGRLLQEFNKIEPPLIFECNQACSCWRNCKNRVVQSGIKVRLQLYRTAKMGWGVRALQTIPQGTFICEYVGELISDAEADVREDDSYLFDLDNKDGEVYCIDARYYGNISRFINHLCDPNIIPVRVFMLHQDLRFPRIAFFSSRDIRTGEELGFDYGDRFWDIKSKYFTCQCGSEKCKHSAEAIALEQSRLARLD
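Enzyme 20 nM + cpd, 15 min RT; add b-H3K9 pep 500 nM / SAM 20 uM; 2 h RT; anti-H3K9me1 Ab 0.5 ug/mL + SA donor / anti-rabbit acceptor beads 20 ug/mL each, 10 min; AlphaScreen read.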
* marks the source's active call; other numbers are inactive results; ? = inconclusive; . = not tested or not shown; ! = a repeat was not active; [ ] = another dose, or the depositor's remark. The call rests on the fitted dose curve; in most records, active means well fitted curve in the direction sought with a large enough effect; inconclusive means small, poorly fitted or top-dose-only effect, or another doubt; inactive means no such curve, though single readings can be large; an effect the other way counts as inactive or inconclusive. Potency means the concentration at half of the fitted maximal effect.

SMILES	ALOX12 inh	JMJD2A Tudor inh	Sfp inh	BAZ2B block	HP1b chromo inh	G9a block
CCOC(=O)c1sc(C)nc1C1CCN(C(=O)OCC)CC1	-7%	2%	-14%	-6%	-8%	45µM*
O=C(CCc1nc(C2CCCN2Cc2ccc3[nH]ccc3c2)no1)N1CCCC1 (configuration not stated)	17%	.	.	.	.	.
O=C(CCc1ccccc1)NCC(=O)N1CCCCCCNC(=O)CC1c1ccccc1 (configuration not stated)	11%	.	.	.	.	.
O=C1/C(=C/c2ccc(O)c([N+](=O)[O-])c2)SC(=S)N1Cc1ccccc1	-18%	4µM*	8%	?	?	3.5µM*
CCOc1cc(CNc2ccc(N3CCCCC3)cc2)cc(Br)c1OCC(=O)NC(C)(C)C	?	10µM*	-46%	11µM*	?	10µM*
O=C1C=C(c2ccc3cc[nH]c3c2)C[C@@H](c2ccc3c(c2)OCO3)C1	.	56µM*	.	50µM*	?	-4%[0.501 µM]
Fc1cccc(CN2CCC(Cc3ccccc3)CC2)c1	?	56µM*	8%	79µM*	?	28µM*
S=C1NC2=C(CCc3ccccc32)C(c2ccc(Cl)cc2)N1 (configuration not stated)	28µM*	.	.	.	.	.
COc1cc(CNc2ccc3[nH]c(=O)[nH]c3c2)ccc1OCc1ccc(Cl)cc1	?	-21%	-13%	-12%	12%	.
CCCN(CC(F)(F)F)C(=O)CCCc1c[nH]c2ccccc12	3%	.	.	.	.	.
COc1ccc(C(=NNc2ccccc2C(=O)O)c2ccc(OC)cc2)cc1	?	?	6%	?	?	?
CCC(=O)N1CCc2c(sc3ncnc(N(C)Cc4ccccc4)c23)C1	6%	.	.	.	.	.
CC(C)C(C)NC(=O)c1ccc(CNC(=O)OC(C)(C)C)cc1 (configuration not stated)	2%	.	.	.	.	.
Cc1ccc(C(=O)N(C)Cc2ccsc2)s1	21%	.	.	.	.	.
COc1ccc(C(=O)c2ccc([N+](=O)[O-])cc2Cl)cc1	-4%	56µM*	-17%	?	?	.
Cc1ccccc1-c1nnc(-c2ccc(Cl)cc2)o1	-8%	4%	-6%	-2%	12%	6%
CC(=O)Nc1ccc(/C=N/Nc2nncc3ccccc23)cc1	92%	-17%	89µM*	-17%	9%	30%[0.501 µM]
CCCNc1c(NC(=O)Cc2ccc(OC)cc2)c(=O)oc2ccccc12	-5%	.	.	.	.	.
NCCOB(c1ccccc1)c1ccccc1	?	.	56µM*!	.	.	-17%[2.33 µM]
Cc1[nH]c(=O)[nH]c(=S)c1C(=O)Nc1ccc(Cl)c(Cl)c1	?	8.9µM*	.	.	-42%	.
CCOc1c(C)cc2[nH]c(CCC(=O)O)nc2c1C	0%	-6%	20%	-3%	29%	13µM*
O=C(c1cc(S(=O)(=O)N2CCCCC2)ccc1N1CCOCC1)N1CCCc2ccccc21	17%	.	.	.	.	.
Cc1cc2onc([C@H]3CCCN3C(=O)N3CCOCC3)c2cc1C	9%	.	.	.	.	.
COc1ccc(NC(=O)Cn2nc3c(cc2=O)CCCCC3)cn1	29%	.	.	.	.	.
O=C(Cc1cccc2ccccc12)Nc1ccc(N2CCOCC2)c(Cl)c1	15%	.	.	.	.	.
SMILES	ALOX12 inh	JMJD2A Tudor inh	Sfp inh	BAZ2B block	HP1b chromo inh	G9a block
O=C(NN1S(=O)(=O)c2ccccc2S1(=O)=O)c1ccc(Br)cc1	-53%	-12%	?	50µM*	65%	?
NC(=O)c1c(NC(=S)Nc2ccccc2)sc2c1CCCC2	35µM*	?	56µM*	-31%	-25%	6.3µM*
Cc1ccc(Nc2nc(NCc3ccco3)c3ccccc3n2)cc1	?	?	10µM*	-37%	0%	?
CC(C)Oc1cccc2c1c(NC(=O)c1cccnn1)nn2Cc1ccccc1	2%	.	.	.	.	.
COc1cccc(C(C[N+](=O)[O-])c2c(C)[nH]n(-c3ccccc3)c2=O)c1 (configuration not stated)	3%	-32%	28µM*	?	-11%[57 µM]	10µM*
O=C(CCc1c[nH]c2ccccc12)N1C[C@@H](CO)[C@H](c2ccccn2)C1	14%	.	.	.	.	.
O=S(=O)(Nc1nc2ccccc2nc1Nc1ccc2c(c1)OCO2)c1ccccc1	-19%	-11%	14%	-4%	3%	40µM*
CC1CCCC(C)N1C(=O)c1ccccc1 (configuration not stated)	1%	.	.	.	.	.
CCOC(=O)c1c(CN2CCN(C)CC2)oc2ccc(OC)cc12	?	?	10%	79µM*	19%	?
Cn1nnnc1NCc1ccc(Cl)cc1	0%	-7%	22%	-17%	34%	19%[59 µM]
CCCCCC1NC(=O)NC1CCCCCC(=O)O (configuration not stated)	-24%	-10%	8%	1%	41%	1%[12.7 µM]
COc1ccccc1/C=C1/C(=O)ON=C1C	?	-21%	-28%	-19%	7%	-34%[12.7 µM]
CN(C)CCN(Cc1ccco1)C(=O)c1oc2ccccc2c1NC(=O)c1cccc(F)c1	-22%	?	.	5%[57.1 µM]	20%	-40%[59 µM]
CCCCC(=O)Nc1nonc1-c1ccc(F)cc1	16%	.	.	.	.	.
COc1ccc(-c2n[nH]c(=S)n2/N=C/C=C/c2ccccc2OC)cc1	?	79µM*	-10%	-2%	6%	1.3µM*
O=C(c1cc(-c2ccccc2Cl)nc2ccccc12)N1CCCC1	16%	.	.	.	.	.
